Assay results published in PubChem BioAssay (Tox21).
Results filed as inconclusive are left out. Activity calls are given as the source filed them. Unless noted, calls follow the shape of the dose curve; as a rule, active = well fitted curve in the direction sought with a large enough effect in the repeat runs; inconclusive = weak or mixed curves; inactive = no such curve, though single readings can be large; an effect the other way counts as inactive or inconclusive.

Key:
[1] = qHTS assay to identify small molecule agonists of the vitamin D receptor (VDR) signaling pathway - cell viability counter screen (AID 743224); also: series mostly up to about 63 µM; nearly all actives have a fitted effect of over 50% in size
How it was run: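 VDR-bla cell line, quantitative HTS format; 16 h compound incubation (37C, 5% CO2); ATP-based CellTiter-Glo luminescence measured in the reporter assay wells.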

[2] = qHTS assay to identify small molecule antagonists of the vitamin D receptor (VDR) signaling pathway - cell viability counter screen (AID 743225); also: nearly all actives have a fitted effect of over 50% in size
How it was run: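 Compounds were pinned onto VDR-bla HEK 293T cells together with 1-alpha,25-dihydroxyvitamin D3 at 3 nM final. After 16 h at 37C and 5% CO2 plus the reporter readout, cell viability was measured by CellTiter-Glo luminescence (30 min, room temperature).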

[3] = qHTS assay to identify small molecule agonists of the NFkB signaling pathway - cell viability counter screen (AID 1159515; calls by dose curve; also: series mostly up to about 61 µM; nearly all actives have a fitted effect of over 55% in size)
How it was run: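 Viability in NFkB-bla ME-180 cells was measured by CellTiter-Glo luminescence, 30 min room temperature, in wells already treated 5 hr with compounds and read for reporter FRET.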

[4] = qHTS assay to identify small molecule agonists of the endoplasmic reticulum stress response signaling pathway (AID 1159516; active = well fitted activation curve with a large enough effect in the signal ratio in the repeat runs, not every such curve was filed as active; the % refers to the signal ratio)
How it was run: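 ER stress element reporter (bla) in HeLa. 1,500 cells/well, overnight attachment; 5 hr compound; 2 hr RT substrate; dual-emission fluorescence.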

[5] = qHTS assay to identify small molecule antagonists of the retinoid-related orphan receptor gamma (ROR-gamma) signaling pathway - cell viability counter screen (AID 1159520); also: nearly all actives have a fitted effect of over 50% in size
How it was run: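 Cytotoxicity was read from cellular ATP (CellTiter-Glo luminescence) after 16 hr at 37 C with 1 uM doxycycline induction. The inducer was added 2 hr after compound transfer to Tet-on ROR gamma CHO cells.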

[6] = molecular target: Nuclear receptor ROR-gamma (Homo sapiens) (UniProt P51449); test: qHTS assay to identify small molecule antagonists of the retinoid-related orphan receptor gamma (ROR-gamma) signaling pathway (AID 1159521;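 also: CHO cells with doxycycline inducible ROR-gamma driving an RORE luciferase reporter; top concentration of the series differs between compounds; nearly all actives have a fitted effect of over 50% in size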)
How it was run: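 Test compounds were applied to Tet-on RORγ CHO cells 2 h ahead of doxycycline hyclate (1 uM final). Luciferase reporter activity was quantified by luminescence after 16 h at 37 C and 5% CO2.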

[7] = qHTS assay to identify small molecule agonists of the AP-1 signaling pathway - cell viability counter screen (AID 1159525; calls by dose curve; also: nearly all actives have a fitted effect of over 55% in size)
How it was run: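 Luminescent ATP readout (Cell Titer Glo, 30 min RT), normalised to DMSO and tetra n-octyl ammonium bromide controls. Cells were ME-180 AP-1-bla in 0.5% dialyzed FBS Opti-MEM, with a 5 h, 37 °C compound exposure.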

[8] = qHTS assay to identify small molecule agonists of the AP-1 signaling pathway (AID 1159526; calls by dose curve)
[9] = qHTS assay to identify small molecule antagonists of the retinoid acid receptor (RAR) signaling pathway - cell viability counter screen (AID 1159551); also: nearly all actives have a fitted effect of over 35% in size
How it was run: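 Following overnight attachment, C3RL4 reporter cells received DMSO-dissolved compounds and then retinol (1 uM final). Six hours later at 37 C, ATP content was measured by CellTiter-Glo luminescence.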

[10] = qHTS assay to identify small molecule antagonists of the retinoic acid receptor (RAR) signaling pathway (AID 1159552; also: nearly all actives have a fitted effect of over 50% in size)
How it was run: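 Test chemicals and DMSO controls were pin-transferred onto C3RL4 cells a day after seeding; retinol (1 uM final) followed at once. Luminescent reporter output was quantified after 6 hr of co-incubation and 30 min with detection reagent.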

[11] = qHTS assay to identify small molecule agonists of the retinoic acid receptor (RAR) signaling pathway (AID 1159553)
How it was run: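 Cell line C3RL4, RARE luciferase reporter. Treatment: compounds in DMSO, 6 hr, 37 C, 5% CO2, after overnight plating. Detection: luminescence, 30 min RT after reagent.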

[12] = qHTS assay to identify small molecule agonists of the endoplasmic reticulum stress response signaling pathway - cell viability counter screen (AID 1159517; calls by dose curve)
How it was run: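 Cells, HeLa ESRE-bla; density, 1,500/well; dosing, 5 hr at 37 C, 5% CO2; readout, CellTiter-Glo luminescence after 30 min RT.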

[13] = qHTS assay to identify small molecule agonists of the RXR signaling pathway - cell viability counter screen (AID 1159529)
How it was run: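 Compounds dissolved in DMSO were pinned onto HEK 293T cells carrying a beta-lactamase reporter under RXR-alpha control and incubated 16 hr. Cytotoxicity was then quantified by CellTiter-Glo luminescence.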

[14] = molecular target: Retinoic acid receptor RXR-alpha (Homo sapiens) (UniProt P19793); test: qHTS assay to identify small molecule agonists of the RXR signaling pathway (AID 1159527; calls by dose curve; also: nearly all actives have a fitted effect of over 35% in size)
How it was run: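 Using 9-cis retinoic acid as the reference agonist, chemicals were tested in HEK 293T cells […] for 16 hr; substrate loading lasted 2 hr at room temperature.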

Measured: Potency

Chain of Retinoic acid receptor RXR-alpha (Homo sapiens) (P19793 whole entry, looked up): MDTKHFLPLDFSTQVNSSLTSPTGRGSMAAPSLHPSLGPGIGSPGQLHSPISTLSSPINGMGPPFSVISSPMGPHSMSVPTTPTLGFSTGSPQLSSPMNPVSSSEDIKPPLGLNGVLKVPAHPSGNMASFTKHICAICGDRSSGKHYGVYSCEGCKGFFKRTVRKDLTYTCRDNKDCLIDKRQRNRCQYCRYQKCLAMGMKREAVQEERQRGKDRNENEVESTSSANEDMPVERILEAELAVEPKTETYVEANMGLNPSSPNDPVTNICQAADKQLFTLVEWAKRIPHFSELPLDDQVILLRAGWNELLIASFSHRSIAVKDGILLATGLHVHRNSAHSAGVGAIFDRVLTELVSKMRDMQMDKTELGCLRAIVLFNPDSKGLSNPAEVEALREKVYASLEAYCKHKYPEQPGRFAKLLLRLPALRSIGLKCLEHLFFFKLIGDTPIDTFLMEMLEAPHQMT

O=C1CC2(CCCC2)CC(=O)N1
not listed: [12] | [13] | [14]
inactive: all other assays above

OC[C@H]1O[C@@H]2O[C@H]3[C@H](O)[C@@H](O)[C@@H](O[C@H]4[C@H](O)[C@@H](O)[C@@H](O[C@H]5[C@H](O)[C@@H](O)[C@@H](O[C@H]6[C@H](O)[C@@H](O)[C@@H](O[C@H]7[C@H](O)[C@@H](O)[C@@H](O[C@H]8[C@H](O)[C@@H](O)[C@@H](O[C@H]9[C@H](O)[C@@H](O)[C@@H](O[C@H]1[C@H](O)[C@H]2O)O[C@@H]9CO)O[C@@H]8CO)O[C@@H]7CO)O[C@@H]6CO)O[C@@H]5CO)O[C@@H]4CO)O[C@@H]3CO
not listed: [9] | [13] | [14]
inactive: all other assays above

CC(C)COC(=O)C(C)C
not listed: [12] | [14]
inactive: all other assays above

CCC(C)OC(=O)N1CCCCC1CCO (stereo not given)
not listed: [3] | [5] | [14]
inactive: all other assays above

CN(C)CCOC(c1ccc(Cl)cc1)c1ccccn1 (stereo not given)
not listed: [10] | [11]
inactive: all other assays above

C=C(C)C(=O)OCCC(C)OC(=O)C(=C)C (stereo not given)
not listed: [14]
inactive: all other assays above

CNC(=O)c1c(I)c(NC(=O)CCCCC(=O)Nc2c(I)c(C(=O)O)c(I)c(C(=O)NC)c2I)c(I)c(C(=O)O)c1I
not listed: [2] | [3] | [5] | [12] | [14]
inactive: all other assays above

COc1cc(C(=O)N2CCOCC2)cc(OC)c1OC
not listed: [10] | [11] | [12]
inactive: all other assays above

NC(CS)C(=O)O (stereo not given)
not listed: [2] | [9] | [10] | [11] | [13]
inactive: all other assays above

Nc1ncnc2c1ncn2Cc1c(F)cccc1Cl
not listed: [10] | [11] | [13]
inactive: all other assays above

CC(C)CCOC(=O)CC(C)C
not listed: [5] | [6] | [10] | [11]
inactive: all other assays above

NCCNC(=O)c1ccc(Cl)cn1
not listed: [6] | [10] | [11] | [13]
inactive: all other assays above

CCCCc1ccc(N)cc1
not listed: [3] | [10] | [11] | [12]
inactive: all other assays above

C=C(C)C1CC=C(C)C(O)C1 (stereo not given)
not listed: [5] | [14]
inactive: all other assays above

[O-][N+](=Nc1ccccc1)c1ccccc1
not listed: [10] | [11] | [13]
inactive: all other assays above

CNc1ncnc2nc[nH]c12
not listed: [3] | [9] | [11]
inactive: all other assays above

O=C(O)/C=C/c1ccc(Cn2ccnc2)cc1
not listed: [9] | [10] | [11] | [13]
inactive: all other assays above

N#CCN(CC#N)CCN(CC#N)CC#N
not listed: [10] | [11]
inactive: all other assays above

NC1CCN(c2cccc(Cl)n2)CC1
not listed: [12] | [13]
inactive: all other assays above

N#CC1(O)CCCCC1
not listed: [6] | [10] | [11] | [13]
inactive: all other assays above

O=[N+]([O-])c1ccc(Oc2ccc([N+](=O)[O-])cc2)cc1
not listed: [2] | [5] | [12] | [14]
inactive: all other assays above

CN(C)C(=O)Nc1ccccc1
not listed: [3] | [14]
inactive: all other assays above
